Reference: PubChem BioAssay AID602143 (Vanderbilt Specialized Chemistry Center, 2011)
Unmarked numbers belong to inactive results. Active and inactive are the calls of the source. Rule as the data show it: active = remaining activity below about 50%; inactive = the rest.

The compounds below were run against Phospholipase D2 (Homo sapiens) (UniProt O14939) (assay: PLD2 inhibitors in cells, cell-based, HEK293, single concentration (AID 602143;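 also: tested at 200 nM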)). Conditions: HEK293 cellular PLD2 activity, percent of control; stronger effect = lower value.
Phospholipase D2 (Homo sapiens), sequence (O14939 whole entry, looked up): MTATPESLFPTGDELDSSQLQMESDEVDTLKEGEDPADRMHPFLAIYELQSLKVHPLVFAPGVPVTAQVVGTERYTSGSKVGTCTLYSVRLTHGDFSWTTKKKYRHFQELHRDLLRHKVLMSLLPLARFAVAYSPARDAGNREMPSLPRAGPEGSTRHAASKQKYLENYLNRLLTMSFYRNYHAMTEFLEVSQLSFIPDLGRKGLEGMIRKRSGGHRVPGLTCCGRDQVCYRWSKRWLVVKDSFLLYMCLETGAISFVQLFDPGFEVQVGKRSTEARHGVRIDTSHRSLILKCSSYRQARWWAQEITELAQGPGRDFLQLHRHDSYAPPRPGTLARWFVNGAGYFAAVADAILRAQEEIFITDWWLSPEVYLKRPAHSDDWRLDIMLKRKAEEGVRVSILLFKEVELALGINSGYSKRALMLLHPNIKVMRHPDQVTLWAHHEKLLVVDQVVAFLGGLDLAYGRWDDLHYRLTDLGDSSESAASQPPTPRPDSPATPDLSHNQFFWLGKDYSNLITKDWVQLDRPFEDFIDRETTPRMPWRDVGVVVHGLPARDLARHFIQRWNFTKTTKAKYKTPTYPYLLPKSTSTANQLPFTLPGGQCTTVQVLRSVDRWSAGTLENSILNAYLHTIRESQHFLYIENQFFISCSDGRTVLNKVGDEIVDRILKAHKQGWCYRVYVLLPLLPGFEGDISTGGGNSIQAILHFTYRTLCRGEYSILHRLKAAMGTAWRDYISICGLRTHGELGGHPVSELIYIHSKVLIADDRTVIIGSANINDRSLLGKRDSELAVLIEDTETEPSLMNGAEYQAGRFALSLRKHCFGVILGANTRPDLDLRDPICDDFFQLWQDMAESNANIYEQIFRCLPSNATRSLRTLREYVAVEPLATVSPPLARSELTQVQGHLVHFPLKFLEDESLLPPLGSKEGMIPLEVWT
Phospholipase D2 (Homo sapiens), sequence (O14939 whole entry, looked up): as above
In the case of `O=C(NCCN1CCC(n2c(=O)[nH]c3ccc(F)cc32)CC1)c1cccc2c1C(=O)c1ccccc1-2`, the remaining activity is reported as 0% (active).
Compound `O=C(NCCN1CCC(n2c(=O)[nH]c3ccccc32)CC1)c1ccc(-c2ccccc2)o1` has a remaining activity of 68.6%.
Work on `CN(CCN1CCC(n2c(=O)[nH]c3ccccc32)CC1)C(=O)c1ccc2ccccc2c1` yielded a remaining activity of 101%.
`O=C(NCCN1CCC(n2c(=O)[nH]c3ccccc32)CC1)c1ccc2cccc3c2c1CC3` was tested, and the remaining activity was 98%.
Compound `O=C(NCCN1CCC2(C=Cc3ccccc32)CC1)c1ccc2ccccc2c1` has a remaining activity of 119%.
`COc1ccccc1NC(=S)NCCN1CCC(n2c(=O)[nH]c3ccccc32)CC1` was tested, and the remaining activity was 126%.
Compound `O=C(NCCN1CCC(n2c(=O)[nH]c3ccccc32)CC1)C1CCCCCCCCCC1` has a remaining activity of 81.3%.
Compound `C[C@@H](CN1CCC(n2c(=O)[nH]c3cc(Br)ccc32)CC1)NC(=O)c1ccc(F)cc1` has a remaining activity of 80.4%.
In the case of `O=C(NCCN1CCN(c2ccncc2)CC1)c1ccc2ccccc2c1`, the remaining activity is reported as 110%.
For `C[C@@H](CN1CCC(n2c(=O)[nH]c3ccccc32)CC1)NC(=O)c1ccc(F)c(F)c1`, the remaining activity was 75.6%.
`Cc1ccc(C(=O)NCCN2CCC(n3c(=O)[nH]c4cc(Br)ccc43)CC2)cc1` was tested, and the remaining activity was 21.8% (active).
In the case of `CCNC(=S)NCCN1CCC(n2c(=O)[nH]c3ccccc32)CC1`, the remaining activity is reported as 78.2%.
`Cn1c(C2CCN(CCN)CC2)nc2ccccc21` (tested in a mixture with another compound) was tested, and the remaining activity was 117%.
`COc1cccc(N2CCN(CCNC(=O)c3ccc(C(F)(F)F)cc3)CC2)c1` gave a remaining activity of 98.3%.
`O=C(NCCN1CCC(n2c(=O)[nH]c3cc(Cl)ccc32)CC1)c1ccc2ccccc2c1` was tested, and the remaining activity was 63.9%.
In the case of `NCCN1CCC(n2c(=O)[nH]c3cc(Cl)ccc32)CC1` (tested in a mixture with another compound), the remaining activity is reported as 83.1%.
For `Nc1ccc(C(=O)NCCN2CCC(n3c(=O)[nH]c4ccccc43)CC2)cc1OC(F)(F)F`, the remaining activity was 76.5%.
With `O=C(N[C@@H](Cc1ccccc1)CN1CCC(n2c(=O)[nH]c3ccccc32)CC1)c1cnc2ccccc2c1` the remaining activity was 60.2%.
With `O=C(C1C[C@@H]1c1ccccc1)N1CCC(n2c(=O)[nH]c3cc(Cl)ccc32)CC1` (some centres not stated) the remaining activity was 72.5%.
In the case of `O=C(NCCN1CCC(n2c(=O)[nH]c3ccccc32)CC1)c1ncccn1`, the remaining activity is reported as 90.1%.
`CC(C)[C@@H](CN1CCC(n2c(=O)[nH]c3ccccc32)CC1)NC(=O)c1ccc2ccccc2c1` gave a remaining activity of 73.3%.
For `C[C@@H](CN1CCC(n2c(=O)[nH]c3ccccc32)CC1)NC(=O)Cc1cccs1`, the remaining activity was 99.6%.
Work on `Cc1cccc(NC(=O)NCCN2CCC(n3c(=O)[nH]c4ccccc43)CC2)c1` yielded a remaining activity of 111%.
In the case of `CS(=O)(=O)N1CC2(CCN(CCNC(=O)c3ccc4ccccc4c3)CC2)c2ccccc21`, the remaining activity is reported as 84.2%.
Compound `O=C(NCCN1CCN(c2ccccn2)CC1)c1ccc(F)cc1` has a remaining activity of 101%.
In the case of `C[C@@H](CN1CCC(n2c(=O)[nH]c3cc(-c4ccccc4)ccc32)CC1)NC(=O)[C@H]1C[C@@H]1c1ccccc1`, the remaining activity is reported as 79.2%.
With `O=C(NCCN1CCC(n2c(=O)[nH]c3ccccc32)CC1)c1cc2ccc3ccccc3c2c2ccccc12` the remaining activity was 109%.
